Data from PMC11006913.

Tests used:
Assay in all cases: PBM; 200 nM protein, PBS
Conditions in all cases: dsDNA, one strand shown
HOXB4 [1] = target: HOXB4 (Homo sapiens, UniProt P17483 148-234)
HOXB6 [2] = target: HOXB6 (Homo sapiens, UniProt P17509 132-218, K202E)
HOXB4 [3] = target: HOXB4 (Homo sapiens, UniProt P17483 148-234, V174I)
HOXB6 [4] = target: HOXB6 (Homo sapiens, UniProt P17509 132-218)
ALX1 [5] = target: ALX1 (Homo sapiens, UniProt Q15699 118-204, L144V)
ALX3 [6] = target: ALX3 (Homo sapiens, UniProt O95076 139-225, N203Q)
ALX3 (Homo sapiens, UniProt O95076 139-225, N203Q), sequence (O95076 139-225 N203Q): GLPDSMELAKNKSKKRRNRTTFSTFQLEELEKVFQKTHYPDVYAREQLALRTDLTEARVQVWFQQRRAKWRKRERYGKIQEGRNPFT

ALX1 [7] = target: ALX1 (Homo sapiens, UniProt Q15699 118-204, L144R)
ALX1 (Homo sapiens, UniProt Q15699 118-204, L144R), sequence (Q15699 118-204 L144R): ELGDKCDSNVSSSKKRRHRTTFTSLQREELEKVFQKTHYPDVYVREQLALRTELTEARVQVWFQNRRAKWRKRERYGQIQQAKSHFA

ALX3 [8] = target: ALX3 (Homo sapiens, UniProt O95076 139-225)
ALX3 (Homo sapiens, UniProt O95076 139-225), sequence (O95076 139-225): as the sequence (O95076 139-225 N203Q) above, with Q65N counted along it

ALX3 [9] = target: ALX3 (Homo sapiens, UniProt O95076 139-225, L168Q)
ALX3 (Homo sapiens, UniProt O95076 139-225, L168Q), sequence (O95076 139-225 L168Q): as the sequence (O95076 139-225 N203Q) above, with L30Q, Q65N counted along it

ALX3 [10] = target: ALX3 (Homo sapiens, UniProt O95076 139-225, L168V)
ALX3 (Homo sapiens, UniProt O95076 139-225, L168V), sequence (O95076 139-225 L168V): as the sequence (O95076 139-225 N203Q) above, with L30V, Q65N counted along it

ALX1 [11] = target: ALX1 (Homo sapiens, UniProt Q15699 118-204)
ALX1 (Homo sapiens, UniProt Q15699 118-204), sequence (Q15699 118-204): as the sequence (Q15699 118-204 L144R) above, with R27L counted along it

ALX3 [12] = target: ALX3 (Homo sapiens, UniProt O95076 139-225, N203S)
ALX3 (Homo sapiens, UniProt O95076 139-225, N203S), sequence (O95076 139-225 N203S): as the sequence (O95076 139-225 N203Q) above, with Q65S counted along it

PRRX1 [13] = target: PRRX1 (Homo sapiens, UniProt P54821 80-166, F113S)
PRRX1 (Homo sapiens, UniProt P54821 80-166, F113S), sequence (P54821 80-166 F113S): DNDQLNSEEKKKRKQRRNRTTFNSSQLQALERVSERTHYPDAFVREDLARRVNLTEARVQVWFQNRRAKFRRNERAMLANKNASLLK

PROP1 [14] = target: PROP1 (Homo sapiens, UniProt O75360 56-141)
PROP1 (Homo sapiens, UniProt O75360 56-141), sequence (O75360 56-141): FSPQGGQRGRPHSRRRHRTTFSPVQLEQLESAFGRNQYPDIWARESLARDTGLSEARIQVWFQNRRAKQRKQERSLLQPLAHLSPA

PROP1 [15] = target: PROP1 (Homo sapiens, UniProt O75360 56-141, R99H)
PROP1 (Homo sapiens, UniProt O75360 56-141, R99H), sequence (O75360 56-141 R99H): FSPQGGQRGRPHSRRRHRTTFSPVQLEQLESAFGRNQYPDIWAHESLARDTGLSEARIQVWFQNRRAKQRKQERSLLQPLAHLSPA

PROP1 [16] = target: PROP1 (Homo sapiens, UniProt O75360 56-141, F88S)
PROP1 (Homo sapiens, UniProt O75360 56-141, F88S), sequence (O75360 56-141 F88S): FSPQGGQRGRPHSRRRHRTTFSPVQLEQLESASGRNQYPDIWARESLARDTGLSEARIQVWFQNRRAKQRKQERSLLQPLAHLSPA

PRRX1 [17] = target: PRRX1 (Homo sapiens, UniProt P54821 80-166)
PRRX1 (Homo sapiens, UniProt P54821 80-166), sequence (P54821 80-166): as the sequence (P54821 80-166 F113S) above, with S34F counted along it

ALX4 [18] = target: ALX4 (Homo sapiens, UniProt Q9H161 200-286)
ALX4 (Homo sapiens, UniProt Q9H161 200-286), sequence (Q9H161 200-286): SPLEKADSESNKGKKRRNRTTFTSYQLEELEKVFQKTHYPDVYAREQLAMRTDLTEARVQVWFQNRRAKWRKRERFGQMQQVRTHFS

ALX4 [19] = target: ALX4 (Homo sapiens, UniProt Q9H161 200-286, Q225E)
ALX4 (Homo sapiens, UniProt Q9H161 200-286, Q225E), sequence (Q9H161 200-286 Q225E): as the sequence (Q9H161 200-286) above, with Q26E counted along it

VAX1 [20] = target: VAX1 (Homo sapiens, UniProt Q5SQQ9 86-172)
VAX1 (Homo sapiens, UniProt Q5SQQ9 86-172), sequence (Q5SQQ9 86-172): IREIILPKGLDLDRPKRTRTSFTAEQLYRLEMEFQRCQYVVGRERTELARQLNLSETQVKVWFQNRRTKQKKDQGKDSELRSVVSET

VAX1 [21] = target: VAX1 (Homo sapiens, UniProt Q5SQQ9 86-172, T142I)
VAX1 (Homo sapiens, UniProt Q5SQQ9 86-172, T142I), sequence (Q5SQQ9 86-172 T142I): as the sequence (Q5SQQ9 86-172) above, with T57I counted along it

VAX1 [22] = target: VAX1 (Homo sapiens, UniProt Q5SQQ9 86-172, K157R)
VAX1 (Homo sapiens, UniProt Q5SQQ9 86-172, K157R), sequence (Q5SQQ9 86-172 K157R): as the sequence (Q5SQQ9 86-172) above, with K72R counted along it

HOXB4 (Homo sapiens, UniProt P17483 148-234), sequence (P17483 148-234): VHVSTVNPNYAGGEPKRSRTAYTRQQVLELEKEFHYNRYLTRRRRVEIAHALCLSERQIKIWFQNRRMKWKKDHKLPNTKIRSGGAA
HOXB4 (Homo sapiens, UniProt P17483 148-234, V174I), sequence (P17483 148-234 V174I): as the sequence (P17483 148-234) above, with V27I counted along it
HOXB6 (Homo sapiens, UniProt P17509 132-218), sequence (P17509 132-218): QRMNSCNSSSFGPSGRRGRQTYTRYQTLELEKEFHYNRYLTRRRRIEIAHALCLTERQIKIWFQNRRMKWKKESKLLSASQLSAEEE
HOXB6 (Homo sapiens, UniProt P17509 132-218, K202E), sequence (P17509 132-218 K202E): as the sequence (P17509 132-218) above, with K71E counted along it
ALX1 (Homo sapiens, UniProt Q15699 118-204, L144V), sequence (Q15699 118-204 L144V): as the sequence (Q15699 118-204 L144R) above, with R27V counted along it

CAGGCGCG
binding signal (HOXB4 [1]): 7.35 upbm affinity estimate (log intensity, higher = more binding, comparable within an allelic series) | binding signal (HOXB6 [2]): 9.01 upbm affinity estimate (log intensity, higher = more binding, comparable within an allelic series) | binding signal (HOXB4 [3]): 7.45 upbm affinity estimate (log intensity, higher = more binding, comparable within an allelic series) | binding signal (HOXB6 [4]): 8.9 upbm affinity estimate (log intensity, higher = more binding, comparable within an allelic series)

GAGCTGCA
binding signal (HOXB4 [1]): 7.7 upbm affinity estimate (log intensity, higher = more binding, comparable within an allelic series) | binding signal (HOXB4 [3]): 7.45 upbm affinity estimate (log intensity, higher = more binding, comparable within an allelic series)

GTGATGGA
binding signal (HOXB4 [1]): 9.37 upbm affinity estimate (log intensity, higher = more binding, comparable within an allelic series) | binding signal (HOXB4 [3]): 9.3 upbm affinity estimate (log intensity, higher = more binding, comparable within an allelic series)

ACCCCCGT
binding signal (HOXB4 [1]): 7.65 upbm affinity estimate (log intensity, higher = more binding, comparable within an allelic series) | binding signal (HOXB6 [2]): 8.84 upbm affinity estimate (log intensity, higher = more binding, comparable within an allelic series) | binding signal (HOXB4 [3]): 7.64 upbm affinity estimate (log intensity, higher = more binding, comparable within an allelic series) | binding signal (ALX1 [5]): 6.28 upbm affinity estimate (log intensity, higher = more binding, comparable within an allelic series) | binding signal (ALX3 [6]): 7.64 upbm affinity estimate (log intensity, higher = more binding, comparable within an allelic series) | binding signal (ALX1 [7]): 6.2 upbm affinity estimate (log intensity, higher = more binding, comparable within an allelic series) | binding signal (ALX3 [8]): 7.58 upbm affinity estimate (log intensity, higher = more binding, comparable within an allelic series) | binding signal (ALX3 [9]): 7.58 upbm affinity estimate (log intensity, higher = more binding, comparable within an allelic series) | binding signal (ALX3 [10]): 7.57 upbm affinity estimate (log intensity, higher = more binding, comparable within an allelic series) | binding signal (ALX1 [11]): 6.29 upbm affinity estimate (log intensity, higher = more binding, comparable within an allelic series) | binding signal (ALX3 [12]): 7.61 upbm affinity estimate (log intensity, higher = more binding, comparable within an allelic series) | binding signal (HOXB6 [4]): 8.76 upbm affinity estimate (log intensity, higher = more binding, comparable within an allelic series)

CCAACGGA
binding signal (HOXB4 [1]): 7.78 upbm affinity estimate (log intensity, higher = more binding, comparable within an allelic series) | binding signal (PRRX1 [13]): 9.38 upbm affinity estimate (log intensity, higher = more binding, comparable within an allelic series) | binding signal (HOXB4 [3]): 7.67 upbm affinity estimate (log intensity, higher = more binding, comparable within an allelic series) | binding signal (PROP1 [14]): 6.62 upbm affinity estimate (log intensity, higher = more binding, comparable within an allelic series) | binding signal (PROP1 [15]): 6.69 upbm affinity estimate (log intensity, higher = more binding, comparable within an allelic series) | binding signal (PROP1 [16]): 6.66 upbm affinity estimate (log intensity, higher = more binding, comparable within an allelic series) | binding signal (PRRX1 [17]): 9.16 upbm affinity estimate (log intensity, higher = more binding, comparable within an allelic series)

CTGGAGCC
binding signal (HOXB4 [1]): 7.25 upbm affinity estimate (log intensity, higher = more binding, comparable within an allelic series) | binding signal (ALX4 [18]): 7.69 upbm affinity estimate (log intensity, higher = more binding, comparable within an allelic series) | binding signal (ALX4 [19]): 8.02 upbm affinity estimate (log intensity, higher = more binding, comparable within an allelic series) | binding signal (HOXB4 [3]): 7.29 upbm affinity estimate (log intensity, higher = more binding, comparable within an allelic series) | binding signal (VAX1 [20]): 6.85 upbm affinity estimate (log intensity, higher = more binding, comparable within an allelic series) | binding signal (VAX1 [21]): 6.94 upbm affinity estimate (log intensity, higher = more binding, comparable within an allelic series) | binding signal (VAX1 [22]): 6.67 upbm affinity estimate (log intensity, higher = more binding, comparable within an allelic series)

CCTGCGTC
binding signal (HOXB4 [1]): 7.55 upbm affinity estimate (log intensity, higher = more binding, comparable within an allelic series) | binding signal (HOXB4 [3]): 7.44 upbm affinity estimate (log intensity, higher = more binding, comparable within an allelic series)

ATGAGTTA
binding signal (HOXB4 [1]): 10.4 upbm affinity estimate (log intensity, higher = more binding, comparable within an allelic series) | binding signal (HOXB4 [3]): 10.6 upbm affinity estimate (log intensity, higher = more binding, comparable within an allelic series)

GCTGCGCC
binding signal (HOXB4 [1]): 7.58 upbm affinity estimate (log intensity, higher = more binding, comparable within an allelic series) | binding signal (ALX4 [18]): 8.05 upbm affinity estimate (log intensity, higher = more binding, comparable within an allelic series) | binding signal (ALX4 [19]): 8.03 upbm affinity estimate (log intensity, higher = more binding, comparable within an allelic series) | binding signal (HOXB4 [3]): 7.62 upbm affinity estimate (log intensity, higher = more binding, comparable within an allelic series) | binding signal (ALX3 [6]): 7.68 upbm affinity estimate (log intensity, higher = more binding, comparable within an allelic series) | binding signal (ALX3 [8]): 7.52 upbm affinity estimate (log intensity, higher = more binding, comparable within an allelic series) | binding signal (PROP1 [14]): 6.8 upbm affinity estimate (log intensity, higher = more binding, comparable within an allelic series) | binding signal (PROP1 [15]): 6.45 upbm affinity estimate (log intensity, higher = more binding, comparable within an allelic series) | binding signal (ALX3 [9]): 7.66 upbm affinity estimate (log intensity, higher = more binding, comparable within an allelic series) | binding signal (ALX3 [10]): 7.62 upbm affinity estimate (log intensity, higher = more binding, comparable within an allelic series) | binding signal (PROP1 [16]): 6.48 upbm affinity estimate (log intensity, higher = more binding, comparable within an allelic series) | binding signal (ALX3 [12]): 7.7 upbm affinity estimate (log intensity, higher = more binding, comparable within an allelic series)
